The results in this text go back to PubChem BioAssay.

The nature of assay [1]: reducers of endogenous Her2 protein level, primary screen, SKBR3 breast tumor cells, AlphaScreen, ATP viability (AID 461;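 active = Her2 level under about 52% in both replicate screens, with viability over 70% of control, limit read from the data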;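 for Her2 level: lower value means less Her2 protein in the cells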;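 for viability: percent of carrier control wells set as 100% viability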). The following applies: 18-24 h, measured here: SKBR3 viability, ATP luminescence, at 10 µM.
Assay [2] deals with Receptor tyrosine-protein kinase erbB-2 (Homo sapiens) (UniProt P04626). The assay is described as above. Particulars: 18-24 h, at 10 µM, stronger effect = lower value.
Receptor tyrosine-protein kinase erbB-2 (Homo sapiens), sequence (P04626 whole entry, looked up): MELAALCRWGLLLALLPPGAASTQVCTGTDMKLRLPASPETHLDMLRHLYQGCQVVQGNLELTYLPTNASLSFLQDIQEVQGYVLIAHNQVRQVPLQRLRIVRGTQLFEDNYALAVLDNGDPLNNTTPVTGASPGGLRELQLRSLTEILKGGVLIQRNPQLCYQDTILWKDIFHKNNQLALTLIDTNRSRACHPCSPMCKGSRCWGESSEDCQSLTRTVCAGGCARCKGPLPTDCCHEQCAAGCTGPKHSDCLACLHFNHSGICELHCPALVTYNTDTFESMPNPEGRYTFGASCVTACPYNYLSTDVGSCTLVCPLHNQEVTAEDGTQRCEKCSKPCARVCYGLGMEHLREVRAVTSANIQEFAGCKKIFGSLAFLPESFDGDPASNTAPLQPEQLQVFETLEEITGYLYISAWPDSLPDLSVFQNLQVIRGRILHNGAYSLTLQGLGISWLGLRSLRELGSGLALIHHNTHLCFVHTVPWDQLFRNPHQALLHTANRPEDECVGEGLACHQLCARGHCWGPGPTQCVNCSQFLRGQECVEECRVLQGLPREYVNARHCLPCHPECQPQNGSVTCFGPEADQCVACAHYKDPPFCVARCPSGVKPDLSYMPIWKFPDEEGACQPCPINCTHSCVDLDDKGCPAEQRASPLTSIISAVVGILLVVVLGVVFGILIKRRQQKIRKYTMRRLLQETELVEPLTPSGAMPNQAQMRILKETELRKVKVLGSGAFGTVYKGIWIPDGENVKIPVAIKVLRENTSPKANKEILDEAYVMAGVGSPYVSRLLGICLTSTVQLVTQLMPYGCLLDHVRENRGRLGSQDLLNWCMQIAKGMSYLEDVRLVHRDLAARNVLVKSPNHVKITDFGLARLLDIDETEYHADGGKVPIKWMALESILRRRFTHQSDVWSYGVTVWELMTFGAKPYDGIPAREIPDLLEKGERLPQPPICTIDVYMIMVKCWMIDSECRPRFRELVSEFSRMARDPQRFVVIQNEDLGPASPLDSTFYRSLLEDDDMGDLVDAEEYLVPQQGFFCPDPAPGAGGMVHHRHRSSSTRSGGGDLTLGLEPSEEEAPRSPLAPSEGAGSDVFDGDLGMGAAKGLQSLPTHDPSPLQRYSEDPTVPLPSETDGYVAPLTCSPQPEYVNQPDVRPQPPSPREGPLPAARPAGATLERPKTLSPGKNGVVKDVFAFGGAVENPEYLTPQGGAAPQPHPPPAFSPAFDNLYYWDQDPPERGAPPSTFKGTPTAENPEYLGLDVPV
Assay [3] can be described thus: SK-BR-3 cell growth inhibitors, pilot screen, 24 h, human (AID 572;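 active = viability at or below 10% of carrier control in both of two separate runs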;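 note: compound exposure lasted between 18 and 24 h rather than exactly 24 h; 100% = carrier-treated control wells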). Particulars: SK-BR-3 viability, CellTiter-Glo luminescence, at 10 µM, stronger effect = lower value. (ATP-based viability assays read luminescence as a measure of living cells.)
Assay [4] in a line: HUVEC growth inhibition – cell-based, human, primary screen (AID 575;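 active = viability at or below 30% in both replicate assays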;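 note: 100% = median of untreated cell wells with 0.1% DMSO on each plate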). The following applies: HUVEC proliferation, CellTiter-Glo luminescence, 72 h; at 10 µM; stronger effect = lower value.
A short description of assay [5]: growth inhibitors of H69AR lung tumor, primary screen, human, duplicate replicates (AID 580;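 active = viability at or under a set limit in both replicates, limit being median viability minus 3 SD, cut at about 48% in these data, passing the limit was not always enough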;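 note: 100% = mean luminescence of untreated wells and 0% = no signal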). Particulars: H69AR lung tumor cells viability, ATP luminescence, 72 h; at 10 µM; stronger effect = lower value.
Assay [6] can be described thus: reversal of MRP1-mediated doxorubicin resistance, pilot screen, H69AR cells, doxorubicin co-treatment (AID 601). Particulars: CellTiter-Glo, 72 h, at 10 µM; for differential viability (reversal): stronger effect = higher value.
Assay [7] in a line: 384-well plate pilot, post-Golgi transport modulator project, inhibition of yeast transport mutant growth (AID 636; in the data active = inhibition above about 31%). Particulars: absorbance 615 nm, about 18 h, stronger effect = higher value.
Assay [8] can be described thus: growth suppression of yeast trafficking mutant, preliminary HTS, modulators of trafficking downstream of Golgi apparatus project, 1536-format plate, OD 615 nm (AID 637; in the data active = inhibition above about 30%). Particulars: yeast transport mutant growth, absorbance 615 nm, 18 h; stronger effect = higher value.
Assay [9] in a line: OD615 S. cerevisiae growth inhibition, permissive medium, pilot counter-assay, permissive growth control for S. cerevisiae lifespan shortening project (AID 705;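 active = growth inhibition above 25% in both replicates, a cutoff set 3 SD above the mean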). The following applies: OD615, 24 h, at 10 µM, stronger effect = higher value.
Assay [10] is described as follows: Restrictive medium S. cerevisiae growth inhibition, OD615, pilot screen of yeast lifespan reduction project, restrictive growth control (AID 706;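 active = growth inhibition above a set limit, 3 SD over mean compound inhibition, in both replicates, cut at about 43% in these data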;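 note: modified DeaD lifespan yeast strain shifted to restrictive glucose medium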). The following applies: OD615, 48 h, at 10 µM, stronger effect = higher value.
Assay [11] can be described thus: viability gain of MRP-1-high H69AR cells under doxorubicin, pilot screen, MRP-1 activator project, CellTiter-Glo, duplicate (AID 807;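 active = viability increase at or above a cutoff of the median across tested compounds plus 3 SD, cut at about 8.5% in these data, passing the limit was not always enough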;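 note: compound pretreatment 18-22 h then 72 h combined with doxorubicin; 0% = doxorubicin alone and 100% = vehicle without doxorubicin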). The following applies: H69AR viability with doxorubicin, CellTiter-Glo luminescence; at 10 µM; stronger effect = higher value.
Assay [12] in a line: growth suppression of beta-catenin knockout HCT116, pilot screen, human colon tumor cells (AID 823;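 active = cell viability at or below a set limit in both duplicate runs, the limit being the all-compound median minus 4 SD, cut at about 23% in these data, passing the limit was not always enough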;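 note: 0% = wells killed by 20 µM Hyamine and 100% = untreated DMSO cell wells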). The following applies: CellTiter-Glo, 60 h, at 10 µM, stronger effect = lower value.
Assay [13] is described as follows: growth suppression of PTEN-deleted HCT116, pilot screen, cell-based, HCT116 clonal line, CellTiter-Glo (AID 824;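 active = viability at or below 27.92% in each of two runs, the all-compound median minus 4 SD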;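 note: 0% = 20 µM Hyamine control and 100% = vehicle cell control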). The following applies: 60 h, at 10 µM, stronger effect = lower value.
Assay [14] can be described thus: inhibitors of the yeast RAM network, pilot screen, dse1pr::URA3 reporter, 5-FOA selection (AID 869;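 active = inhibition over a set limit, the all-compound mean plus 3 SD, in both replicate runs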;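 note: 0% = DMSO wells with no growth and 100% = 10 µM 1-NA-PP1 with full growth; RAM network block rescues cells from 5-FOA so hits raise OD615 growth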). The following applies: S. cerevisiae dse1pr::URA3 5-FOA growth, OD615, 2 d; at 10 µM; stronger effect = higher value; strain carries analog-sensitive mutant Cbk1 kinase.
The nature of assay [15]: RAM signaling pathway blockade in yeast – S. cerevisiae, Pdr1DBD-CYC8 efflux-inhibited sensitized strain, primary screen (AID 1298;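 active = RAM network inhibition above 8.4% in each of two replicates, 3 SD over the compound average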;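 note: 0% = DMSO untreated cells without growth and 100% = 10 µM 1-NA-PP1 full growth; higher means more yeast growth rescued from 5-FOA killing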). The following applies: S. cerevisiae cbk1-as DSE1-URA3 strain, 5-FOA growth OD615, 2 d; at 50 µM; stronger effect = higher value.
The mark [16] stands for this setting: H69AR cells + 2 uM doxorubicin, measured here: viability with 2 uM doxorubicin, stronger effect = lower value.
[17] abbreviates: H69AR cells, compound alone cytotoxicity.

One may read the viability as a read-out of living cells in per cent, often relative to untreated cells. In general, inhibition refers to the relative decrease from the control value, in per cent.

Results filed as inconclusive are left out. Activity calls are given as the source filed them.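 Rule for the calls, unless noted: active = viability loss from added drug above about 55%, and viability with drug at most 40%, in both replicates (limit read from the data, passing the limit was not always enough); inconclusive = both conditions met in only one replicate; inactive = neither replicate meets both conditions.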

With `COc1cc(C2NC(=O)NC(C)=C2C(=O)OCC2CCCO2)ccc1O` (stereo not given), the viability is 90.5% in assay [1]; 90.5% (inactive) in assay [3]; 94.4% (inactive) in assay [4]; 103% (inactive) in [5]; 97.4% in assay [6] (setting [16]); 103% in [6] (setting [17]). In addition, the results for the viability in assay [12] and in assay [13] were 91.1% (inactive) and 88.3% (inactive), respectively. Besides, the Her2 level in assay [2] was 86.5% (inactive). The differential viability (reversal) in [6] (H69AR cells + 2 uM doxorubicin) was 5.47% (inactive). Also, the results for the inhibition in [7], in assay [8] and in [14] were -6.08% (inactive), -2.13% (inactive) and 1.59% (inactive), respectively. The values for the growth inhibition in assay [9] and in assay [10] were -7.94% (inactive) and -14.9% (inactive), respectively. Besides, the viability increase in assay [11] is -1.14% (inactive). Further, the RAM network inhibition in assay [15] was 1.93% (inactive).

Turning to `CS(=O)(=O)NCCSCc1c(F)cccc1Cl`, the viability in [1] is 89.5%; in assay [3], 89.5% (inactive); in [4], 100% (inactive); in assay [5] it was 102% (inactive); in assay [6] (setting [16]), 89.7%; in [6] (setting [17]), 102%. Further, the viability is 96.2% (inactive) in [12] and 91.9% (inactive) in assay [13]. In assay [2], the Her2 level was 107% (inactive). In addition, the differential viability (reversal) in assay [6] (H69AR cells + 2 uM doxorubicin) was 12.5% (inactive). Further, the inhibition in assay [7] was 0.4% (inactive); in assay [8] it was -8.06% (inactive); in assay [14] it was 1.1% (inactive). For the same compound, the figures for the growth inhibition in assay [9] and in [10] were -2.46% (inactive) and -2.41% (inactive), respectively. Besides, the viability increase in assay [11] is 0.04% (inactive). For the same compound, the RAM network inhibition in assay [15] is 1.27% (inactive).

As to `Cc1c(-n2c(CN3C(=O)c4ccccc4C3=O)nc3ccccc3c2=O)c(=O)n(-c2ccccc2)n1C`, the viability in [1] is 93.5%; in assay [3], 93.5% (inactive); in assay [4], 105% (inactive); in [5], 101% (inactive); in assay [6] (setting [16]) it was 97%; in assay [6] (setting [17]), 101%. Besides, the viability is 102% (inactive) in [12] and 99.6% (inactive) in assay [13]. Also, the Her2 level in assay [2] is 110% (inactive). In addition, in assay [6] (H69AR cells + 2 uM doxorubicin), the differential viability (reversal) is 3.82% (inactive). The inhibition in [7] is -1.76% (inactive); in assay [8], 4.6% (inactive); in assay [14], 1.4% (inactive). Moreover, the growth inhibition was -2.33% (inactive) in assay [9] and 2.67% (inactive) in assay [10]. Also, the viability increase in assay [11] is -1.08% (inactive). Further, the RAM network inhibition in assay [15] was 5.4% (inactive).

Regarding `CCCN(CCC)CCNC(=O)c1cc2c(=O)n(C)c3ccccc3c2n1C`, the viability in assay [1] was 89%; in [3], 89% (inactive); in [4], 57.5% (inactive); in [5] it was 77.1% (inactive); in assay [6] (setting [16]), 64%; in [6] (setting [17]), 77.1%. Also, the values for the viability in assay [12] and in assay [13] were 69.6% (inactive) and 73.4% (inactive), respectively. For the same compound, the Her2 level in assay [2] was 98.5% (inactive). Besides, the differential viability (reversal) in assay [6] (H69AR cells + 2 uM doxorubicin) was 13% (inactive). For the same compound, the inhibition was -2.53% (inactive) in assay [7], 1.67% (inactive) in assay [8] and 1.12% (inactive) in assay [14]. The growth inhibition is 6.58% (inactive) in assay [9] and 1.31% (inactive) in assay [10]. Further, in assay [11], the viability increase was -6.19% (inactive). Besides, the RAM network inhibition in assay [15] was 0.57% (inactive).

For `O=c1oc2ccccc2cc1NCc1ccccc1O`, the viability in assay [1] is 90.5%; in assay [3], 90.5% (inactive); in [4] it was 79.2% (inactive); in assay [5] it was 73.9% (inactive); in assay [6] (setting [16]), 87.4%; in assay [6] (setting [17]) it was 73.9%. For the same compound, the viability in assay [12] was 91.2% (inactive); in [13], 91.1% (inactive). Moreover, the Her2 level in assay [2] is 82% (inactive). Besides, in assay [6] (H69AR cells + 2 uM doxorubicin), the differential viability (reversal) was -13.5% (inactive). The inhibition in [7] is -2.56% (inactive); in assay [8], -0.5% (inactive); in assay [14] it was 1.91% (inactive). For the same compound, the growth inhibition in [9] is -12.5% (inactive); in [10] it was -15.2% (inactive). Besides, the viability increase in assay [11] was -6.51% (inactive). Moreover, in [15], the RAM network inhibition was 1.22% (inactive).

For the compound `CCOC(=O)c1ccc(N2Cc3cc(C)c(C)cc3C2)cc1O`, the viability was 95.5% in assay [1]; 95.5% (inactive) in assay [3]; 108% (inactive) in [4]; 97.3% (inactive) in [5]; 92.9% in assay [6] (setting [16]); 97.3% in assay [6] (setting [17]). Besides, the viability in [12] is 107% (inactive); in assay [13], 93.8% (inactive). For the same compound, the Her2 level in [2] was 95.5% (inactive). Moreover, the differential viability (reversal) in [6] (H69AR cells + 2 uM doxorubicin) was 4.4% (inactive). Besides, the inhibition was 4.27% (inactive) in [7], 10.3% (inactive) in [8] and 0.285% (inactive) in assay [14]. The growth inhibition in assay [9] is -10.9% (inactive); in assay [10] it was -7.42% (inactive). The viability increase in [11] was 2.66% (inactive). Also, the RAM network inhibition in assay [15] is 1.88% (inactive).

Consider `Cc1cccc(NC(=O)CS(=O)(=O)c2cn(C)c3ccccc23)c1`, for which the viability in assay [1] was 98%; in assay [3], 98% (inactive); in assay [4] it was 105% (inactive); in [5], 90.6% (inactive); in [6] (setting [16]) it was 92%; in assay [6] (setting [17]), 90.6%. Also, the figures for the viability in assay [12] and in [13] were 97.1% (inactive) and 92.6% (inactive), respectively. Moreover, the Her2 level in assay [2] was 95.5% (inactive). Besides, the differential viability (reversal) in assay [6] (H69AR cells + 2 uM doxorubicin) was -1.36% (inactive). For the same compound, the inhibition was -3.47% (inactive) in [7], -0.98% (inactive) in assay [8] and 1.98% (inactive) in assay [14]. Moreover, the values for the growth inhibition in [9] and in assay [10] were 1.62% (inactive) and -12% (inactive), respectively. The viability increase in assay [11] was -3.05% (inactive). Also, the RAM network inhibition in assay [15] was 4.28% (inactive).

For `O=C(c1ccc(Cl)s1)N1CCN(c2nc3ccccc3s2)CC1`, the viability in [1] was 84%; in assay [3], 84% (inactive); in assay [4], 69.4% (inactive); in [5], 85.9% (inactive); in assay [6] (setting [16]), 86.1%; in assay [6] (setting [17]), 85.9%. The viability in [12] was 81% (inactive); in [13], 83.7% (inactive). Also, the Her2 level in assay [2] was 78% (inactive). For the same compound, the differential viability (reversal) in assay [6] (H69AR cells + 2 uM doxorubicin) was -0.215% (inactive). The inhibition was -3.47% (inactive) in [7], 2.5% (inactive) in [8] and 2.66% (inactive) in assay [14]. Besides, the figures for the growth inhibition in assay [9] and in assay [10] were 3.6% (inactive) and -3.27% (inactive), respectively. Moreover, the viability increase in assay [11] was 0.2% (inactive). In assay [15], the RAM network inhibition was 2.18% (inactive).

With `COc1ccc(-n2c(Cc3cccn3C)nnc2SCC(=O)Nc2cccc(Cl)c2)cc1`, the viability in assay [1] was 103%; in [3] it was 103% (inactive); in assay [4], 63.3% (inactive); in assay [5], 85.3% (inactive); in assay [6] (setting [16]), 87.6%; in [6] (setting [17]), 85.3%. Besides, the viability is 76.5% (inactive) in assay [12] and 62.4% (inactive) in assay [13]. For the same compound, the Her2 level in [2] was 89% (inactive). In addition, the differential viability (reversal) in assay [6] (H69AR cells + 2 uM doxorubicin) is -2.28% (inactive). The inhibition in [7] was -2.8% (inactive); in assay [8] it was -2.67% (inactive); in [14], 0.615% (inactive). The growth inhibition in assay [9] was 4.36% (inactive); in assay [10], 21.3% (inactive). Also, the viability increase in assay [11] is -1.93% (inactive). Further, in assay [15], the RAM network inhibition is 11% (inactive).

`CCC(C)C(NC(=O)C1CCC(C)CC1)C(=O)NCc1cccnc1` (stereo not given): the viability is 99% in assay [1]; 99% (inactive) in assay [3]; 82.4% (inactive) in assay [4]; 102% (inactive) in [5]; 96.3% in [6] (setting [16]); 102% in [6] (setting [17]). For the same compound, the viability in assay [12] was 86.4% (inactive); in [13], 87.7% (inactive). For the same compound, the Her2 level in assay [2] was 87.5% (inactive). The differential viability (reversal) in assay [6] (H69AR cells + 2 uM doxorubicin) is 5.36% (inactive). Further, the inhibition in assay [7] is -6.89% (inactive); in assay [8] it was 3.17% (inactive); in assay [14] it was 0.265% (inactive). The growth inhibition in assay [9] was -12.5% (inactive); in [10], -2.67% (inactive). For the same compound, in assay [11], the viability increase is -0.91% (inactive). The RAM network inhibition in assay [15] was 4.7% (inactive).
